In PubChem BioAssay (NCATS):
Results filed as inconclusive are left out. Calls of active or inactive are those of the source. Calls come from the whole dose curve; as a rule, active = well fitted cell-killing curve with a large enough effect; inconclusive = small, poorly fitted or top-dose-only effect, or effect the other way; inactive = no such curve, though single readings can be large or run the other way.

Assays:
[1] = Quantitative High-Throughput drug screen in 47 multiple myeloma cell lines against the NCATS MIPE library collection: MM1R_ATCC cell viability assay (AID 1918981); note: nearly all actives have a fitted effect of over 35% in size
Method in brief: (§1)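 Inhibition of viability over 48 h was scored by ATP content (CellTiter-Glo) in 500-cell wells. Zero and full viability were defined by media-only and DMSO-only wells.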

[2] = Quantitative High-Throughput drug screen in 47 multiple myeloma cell lines against the NCATS MIPE library collection: OPM1_PLB cell viability assay (AID 1918989); note: nearly all actives have a fitted effect of over 40% in size
Method in brief: as §1

[3] = Quantitative High-Throughput drug screen in 47 multiple myeloma cell lines against the NCATS MIPE library collection: SKMM1_PLB cell viability assay (AID 1919863); details: SKMM1 myeloma viability, CellTiter-Glo ATP, 48 h; viability: hits give low values; note: nearly all actives have a fitted effect of over 35% in size
Method in brief: as §1

[4] = Quantitative High-Throughput drug screen in 47 multiple myeloma cell lines against the NCATS MIPE library collection: XG6_PLB cell viability assay (AID 1919865); note: nearly all actives have a fitted effect of over 40% in size
Method in brief: as §1

[5] = Quantitative High-Throughput drug screen in 47 multiple myeloma cell lines against the NCATS MIPE library collection: XG1_PLB cell viability assay (AID 1919866); note: nearly all actives have a fitted effect of over 35% in size
Method in brief: as §1

[6] = Quantitative High-Throughput drug screen in 47 multiple myeloma cell lines against the NCATS MIPE library collection: VP6_DJ cell viability assay (AID 1919867); note: nearly all actives have a fitted effect of over 40% in size
Method in brief: as §1

[7] = Quantitative High-Throughput drug screen in 47 multiple myeloma cell lines against the NCATS MIPE library collection: RPMI8226_ATCC cell viability assay (AID 1919871); note: nearly all actives have a fitted effect of over 30% in size
Method in brief: as §1

[8] = Quantitative High-Throughput drug screen in 47 multiple myeloma cell lines against the NCATS MIPE library collection: OPM2_DSMZ cell viability assay (AID 1919872); note: nearly all actives have a fitted effect of over 30% in size
Method in brief: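 We plated 500 myeloma cells per well, pinned in MIPE 4.0 compounds, and incubated for 48 hours at 37C. ATP was then quantified with CellTiter-Glo, with DMSO and media-only wells defining 100% and 0%.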

[9] = Quantitative High-Throughput drug screen in 47 multiple myeloma cell lines against the NCATS MIPE library collection: KMS11_JCRBsus cell viability assay (AID 1919873); note: nearly all actives have a fitted effect of over 50% in size
Method in brief: as §1

[10] = Quantitative High-Throughput drug screen in 47 multiple myeloma cell lines against the NCATS MIPE library collection: KMS28BM_JCRB cell viability assay (AID 1919874); note: nearly all actives have a fitted effect of over 35% in size
Method in brief: as §1

[11] = Quantitative High-Throughput drug screen in 47 multiple myeloma cell lines against the NCATS MIPE library collection: LP1_DSMZ cell viability assay (AID 1918982); note: nearly all actives have a fitted effect of over 35% in size
Method in brief: as §1

[12] = Quantitative High-Throughput drug screen in 47 multiple myeloma cell lines against the NCATS MIPE library collection: OCIMY7_PLB cell viability assay (AID 1918987); note: nearly all actives have a fitted effect of over 65% in size
Method in brief: as §1

[13] = Quantitative High-Throughput drug screen in 47 multiple myeloma cell lines against the NCATS MIPE library collection: U266_ATCC cell viability assay (AID 1919864); note: nearly all actives have a fitted effect of over 35% in size
Method in brief: as §1

[14] = Quantitative High-Throughput drug screen in 47 multiple myeloma cell lines against the NCATS MIPE library collection: UTMC2_PLB cell viability assay (AID 1919868); details: CellTiter-Glo ATP luminescence, 48 h; viability (% of DMSO control): at 45.8 µM (top of the series); note: nearly all actives have a fitted effect of over 55% in size
Method in brief: as §1

[15] = Quantitative High-Throughput drug screen in 47 multiple myeloma cell lines against the NCATS MIPE library collection: PE2_PLB cell viability assay (AID 1919869); note: nearly all actives have a fitted effect of over 35% in size
Method in brief: as §1

[16] = Quantitative High-Throughput drug screen in 47 multiple myeloma cell lines against the NCATS MIPE library collection: PCM6_Riken cell viability assay (AID 1919870); note: nearly all actives have a fitted effect of over 30% in size
Method in brief: as §1

[17] = Quantitative High-Throughput drug screen in 47 multiple myeloma cell lines against the NCATS MIPE library collection: KMS28PE_JCRB cell viability assay (AID 1918983); note: nearly all actives have a fitted effect of over 35% in size
Method in brief: as §1

[18] = Quantitative High-Throughput drug screen in 47 multiple myeloma cell lines against the NCATS MIPE library collection: KMS34_JCRB cell viability assay (AID 1918985); note: nearly all actives have a fitted effect of over 40% in size
Method in brief: as §1

[19] = Quantitative High-Throughput drug screen in 47 multiple myeloma cell lines against the NCATS MIPE library collection: OCIMY5_PLB cell viability assay (AID 1918988); note: nearly all actives have a fitted effect of over 65% in size
Method in brief: as §1
Potency is the fitted concentration of half-maximal effect.

c1cc2c(cc1[C@H]1OC[C@H]3[C@H]1CO[C@H]3c1ccc3c(c1)OCO3)OCO2
inactive: Potency [1] | Potency [2] | viability [3] 134% | Potency [5] | Potency [6] | Potency [7] | Potency [8] | Potency [9] | Potency [10]
active: Potency [4] 26.4 µM

C=C1C[C@H]2[C@H]3CCC(=O)[C@@]3(C)CC[C@@H]2[C@@]2(C)C=CC(=O)C=C12
inactive: Potency [11] | Potency [8] | Potency [10]
active: Potency [12] 9.35 µM | Potency [13] 20.9 µM | Potency [7] 18.7 µM

O=C1CCC[C@@H]2[C@H]3CCCN4CCC[C@@H](CN12)[C@@H]34
inactive: Potency [2] | Potency [4] | Potency [5] | Potency [14] | Potency [15] | Potency [8] | Potency [9] | Potency [10]

NC1CC1c1ccccc1 (stereo unspecified)
inactive: Potency [11] | Potency [12] | Potency [13] | Potency [4] | Potency [5] | Potency [14] | Potency [16] | Potency [7] | Potency [8] | Potency [9] | Potency [10]

C[C@]12CC[C@H]3[C@@H](CCC4=CC(=O)CC[C@@]43C)[C@H]1CC[C@H]2OC(=O)CCC1CCCC1
inactive: Potency [17] | Potency [13] | Potency [5] | Potency [6] | Potency [8] | Potency [9] | Potency [10]

CC(=O)Nc1ccc(OC[C@](C)(O)C(=O)Nc2ccc([N+](=O)[O-])c(C(F)(F)F)c2)cc1
inactive: Potency [5] | Potency [14] | Potency [16]
active: Potency [12] 10.5 µM

C[C@]12CC[C@@H]3[C@@H](CCC4=CC(=O)CC[C@@H]43)[C@@H]1CC[C@@H]2OC(=O)CCc1ccccc1
inactive: Potency [13] | Potency [15] | Potency [8] | Potency [9] | Potency [10]

O=C1C=CC[C@@H]2[C@H]3CCCN4CCC[C@@H](CN12)[C@@H]34
inactive: Potency [11] | viability [3] 117% | Potency [5] | Potency [14] | Potency [8] | Potency [9]
active: Potency [13] 16.6 µM

CCCCCC[C@H]1C(=O)O[C@H](C)[C@H](NC(=O)c2cccc(NC=O)c2O)C(=O)O[C@@H](C)[C@@H]1OC(=O)CC(C)C
active: Potency [11] 0.059 µM | Potency [17] 0.372 µM | Potency [12] 0.187 µM | Potency [3] 5.26 µM | Potency [13] 0.372 µM | Potency [4] 0.105 µM | Potency [5] 0.0235 µM | Potency [6] 0.0469 µM | Potency [14] 0.0526 µM | Potency [16] 0.0526 µM | Potency [7] 1.05 µM | Potency [9] 0.0743 µM | Potency [10] 0.209 µM

C[C@](O)(COc1ccc(C#N)cc1)C(=O)Nc1ccc(C#N)c(C(F)(F)F)c1
active: Potency [12] 26.4 µM | Potency [15] 18.7 µM
inactive: Potency [11] | Potency [18] | Potency [13] | Potency [8]

Cc1c(N)nc([C@H](CC(N)=O)NC[C@@H](N)C(N)=O)nc1C(=O)N[C@H](C(=O)N[C@@H](C)[C@H](O)[C@@H](C)C(=O)N[C@@H](C(=O)NCCc1nc(-c2nc(C(=O)NCCC[S+](C)C)cs2)cs1)[C@@H](C)O)C(O[C@H]1O[C@H](CO)[C@H](O)[C@@H](O)[C@@H]1O[C@H]1O[C@H](CO)[C@@H](O)[C@H](OC(N)=O)[C@H]1O)c1cnc[nH]1 (stereo partly specified)
active: Potency [4] 0.59 µM | Potency [5] 0.209 µM | Potency [6] 16.6 µM | Potency [14] 0.209 µM | Potency [8] 2.35 µM | Potency [10] 7.43 µM
inactive: Potency [11] | Potency [17] | viability [3] 89.3% | Potency [16] | Potency [7] | Potency [9]

CN(C)NC(=O)CCC(=O)O
inactive: Potency [11] | viability [3] 111% | Potency [7] | Potency [8] | Potency [9]
active: Potency [5] 26.4 µM | Potency [6] 16.6 µM | Potency [14] 0.0372 µM

Cc1c(C(=O)c2cccc3ccccc23)c2cccc3c2n1[C@H](CN1CCOCC1)CO3
active: Potency [17] 26.4 µM | Potency [18] 23.5 µM | Potency [12] 13.2 µM | Potency [2] 23.5 µM | Potency [3] 23.5 µM | Potency [13] 18.7 µM | Potency [7] 23.5 µM | Potency [8] 23.5 µM | Potency [9] 23.5 µM | Potency [10] 23.5 µM
inactive: Potency [5] | Potency [6] | Potency [16]

CCNC(=O)C[C@@H]1N=C(c2ccc(Cl)cc2)c2cc(OC)ccc2-n2c(C)nnc21
active: Potency [1] 0.59 µM | Potency [12] 2.64 µM | Potency [3] 0.469 µM | Potency [13] 0.372 µM | Potency [5] 0.833 µM | Potency [6] 0.296 µM | Potency [15] 2.96 µM | Potency [7] 1.18 µM | Potency [9] 0.105 µM

COC1=C[C@@H]2[C@@H]3Cc4ccc(OC)c(O)c4[C@]2(CCN3C)CC1=O
inactive: viability [3] 132% | Potency [7]
active: Potency [12] 3.32 µM | Potency [13] 2.35 µM | Potency [4] 1.18 µM | Potency [5] 1.32 µM | Potency [6] 2.35 µM | Potency [14] 4.69 µM | Potency [16] 2.64 µM

CCN(CC)C(=O)c1ccc(C2=CC3(CCNCC3)Oc3cccc(O)c32)cc1
inactive: Potency [11] | Potency [17] | Potency [12] | Potency [2] | viability [3] 112% | Potency [4] | Potency [6] | Potency [15] | Potency [8] | Potency [9] | Potency [10]

CCNC(=O)CC1N=C(c2ccc(Cl)cc2)c2cc(OC)ccc2-n2c(C)nnc21 (stereo unspecified)
active: Potency [1] 14.8 µM | Potency [12] 18.7 µM | Potency [19] 6.62 µM | Potency [13] 18.7 µM | Potency [4] 4.69 µM | Potency [5] 5.9 µM | Potency [6] 16.6 µM | Potency [16] 23.5 µM | Potency [7] 4.69 µM | Potency [8] 16.6 µM | Potency [9] 18.7 µM | Potency [10] 18.7 µM
